Sampled rows, rich in hits. Any-hit rate of the full collection: about 1.9%.
Epigenetic reg – regulators of epigenetic silencing causing reporter derepression in mouse cells | murine LDR cells, GFP reporter derepression, 30 h | Potency, µM (highest dose often 53.9 µM), for the others: at the top dose GFP activation, actives largely listed as activators | actives 0.2% (n = 280,000) | AID 1865; active = well fitted activation curve with a large enough effect; inconclusive = small, poorly fitted or top-dose-only effect; also: potency is read from the fitted curve at half-maximal effect; % of control where 0% means no effect; nearly all actives have a fitted effect of over 60% in size
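In this reporter-derepression format, murine cells bearing a silenced integrated CMV-GFP locus incubate with test compound (30 h, 37 C), then are washed and imaged; fluorescent objects of 20–120 um count as induced cells.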
ClpP mod – qHTS Assay for Activators of ClpP. ATP-dependent Clp protease proteolytic subunit (Bacillus subtilis (strain 168)), P80244. purified B. subtilis ClpP, FRET peptide cleavage, 20 min. Potency, µM (doses to about 57.5 µM), without a hit: at the top dose activity change, negative = active. actives 1.9% (n = 340,000). AID 651965, 2013; active = well fitted falling curve with a large enough effect; inconclusive = small, poorly fitted or top-dose-only effect; inactive = no such curve, though single readings can be large or run the other way; also: potency is read from the fitted curve at half-maximal effect; the source files actives as falling curves though it sought activators and does not explain the sign; nearly all actives have a fitted effect of over 65% in size
Target sequence (P80244 whole entry, looked up): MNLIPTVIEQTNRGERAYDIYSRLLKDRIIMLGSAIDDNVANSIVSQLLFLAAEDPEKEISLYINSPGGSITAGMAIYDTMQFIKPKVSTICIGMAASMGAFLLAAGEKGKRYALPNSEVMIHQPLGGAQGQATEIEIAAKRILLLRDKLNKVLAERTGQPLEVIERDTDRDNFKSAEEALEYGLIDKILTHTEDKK
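FRET quenching reversal measured ClpP activation: 10 microg/mL B. subtilis ClpP at pH 8 with the FRET-FV decapeptide, read at 430 nm after 320 nm excitation. The 20-min minus 0-min signal was scaled between DMSO/no-enzyme wells and ADEP (5.8 microM final).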
PINK1 expr mod – PINK1 expression modulation; PINK1 immunofluorescence, high-content cytometry, 24 h; Potency, µM (highest dose often 76.6 µM), inactives show top-dose activation (PINK1 increase), hits mostly activators; actives 0.2% (n = 410,000); AID 624263; active = well fitted activation curve with a large enough effect; inconclusive = small, poorly fitted or top-dose-only effect; cell line not stated here; also: potency is read from the fitted curve at half-maximal effect; % of control where 0% means no effect; nearly all actives have a fitted effect of over 65% in size
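Compound titrations (5 concentrations, 24 h) on a stable cell line; DMSO and CCCP controls. Endpoint: fixed-cell PINK1 immunofluorescence with mitochondrial, cell and nuclear markers, scanned by microplate cytometer.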
Menin-MLL TR inh – menin-MLL binding inhibition, Texas Red mutant peptide | O00255 | Menin + Texas Red MLL mutant peptide, fluorescence polarization | Potency, µM (top dose mostly 61.6 µM), without a hit: at the top dose FP activity change, negative = inhibition, most hits filed as inhibitors | actives 0.23% (n = 270,000); active = well fitted inhibition curve with a large enough effect in the polarisation, with a control signal flat, not every such curve was filed as active; inconclusive = small, poorly fitted or top-dose-only effect, or effect the other way, or a change in a side signal; inactive = no such curve, though single readings can be large or run the other way; the % refers to the polarisation; also: potency is read from the fitted curve at half-maximal effect; % of control where 0% means no effect
Target sequence (O00255 whole entry, looked up): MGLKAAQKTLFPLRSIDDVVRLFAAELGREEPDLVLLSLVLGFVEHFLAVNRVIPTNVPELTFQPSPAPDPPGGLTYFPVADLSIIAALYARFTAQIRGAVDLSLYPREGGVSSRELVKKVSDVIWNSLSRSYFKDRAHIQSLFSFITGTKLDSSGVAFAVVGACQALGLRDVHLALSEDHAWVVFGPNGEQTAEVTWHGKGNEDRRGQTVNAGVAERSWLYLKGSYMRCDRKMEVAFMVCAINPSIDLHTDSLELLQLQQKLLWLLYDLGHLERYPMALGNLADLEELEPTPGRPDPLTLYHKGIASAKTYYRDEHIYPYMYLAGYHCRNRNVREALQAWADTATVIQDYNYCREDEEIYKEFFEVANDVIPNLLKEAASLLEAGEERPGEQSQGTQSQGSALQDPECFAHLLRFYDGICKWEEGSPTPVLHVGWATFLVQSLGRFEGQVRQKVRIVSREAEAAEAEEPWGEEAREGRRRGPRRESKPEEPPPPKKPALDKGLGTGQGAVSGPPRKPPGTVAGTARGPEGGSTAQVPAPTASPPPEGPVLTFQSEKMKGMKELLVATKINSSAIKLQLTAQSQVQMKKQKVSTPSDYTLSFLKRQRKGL
Menin MLL FP FL – inhibitors of human menin-MLL interaction, wild-type MLL peptide. Fluorescence polarization, fluorescein-MLL peptide displacement from menin. FP activity change, % at 61.4 µM. 290,000 tested, under 10 active; active = well fitted curve in the direction sought with a large enough effect in the polarisation, not every such curve was filed as active; inconclusive = small, poorly fitted or top-dose-only effect, or effect the other way, or a change in a side signal; inactive = no such curve, though single readings can be large or run the other way; the % refers to the polarisation; also: % of control where 0% means no effect
CXXC DNA block – MLL CXXC-DNA interaction inhibition | Q03164 | MLL-CXXC / FITC-HOXA9 DNA fluorescence polarization | Potency, µM (titrated, usually from 115 µM), without a hit: top-dose activity change, negative = inhibition, hits mostly inhibitors | actives 0.037% (n = 290,000) | AID 2662; active = well fitted inhibition curve with a large enough effect in the polarisation, with a control signal flat, not every such curve was filed as active; inconclusive = small, poorly fitted or top-dose-only effect, or effect the other way, or a change in a side signal; inactive = no such curve, though single readings can be large or run the other way; the % refers to the polarisation; also: potency is read from the fitted curve at half-maximal effect
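Steps: dispense CXXC domain solution (7 uM) → pin compounds or unlabeled HOX-A9 DNA control → 5 min ambient → add FLSN-HOX-A9 solution (50 nM) → spin → 30 min ambient → fluorescence polarization. Tris pH 7.5/NaCl/DTT/BSA buffer.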
Numbers without * were called inactive; ? = inconclusive; . = no result shown; [ ] = dose if it differs, or a comment.

SMILES	Epigenetic reg	ClpP mod	PINK1 expr mod	Menin-MLL TR inh	Menin MLL FP FL	CXXC DNA block
Cc1cc(-c2ccnc(-n3ncc(C(=O)NCC4CCCO4)c3C3CC3)n2)c(C)s1 (configuration not stated)	.	.	4.8%	.	.	.
N#Cc1sc2nc(-c3cccs3)cc(-c3ccccc3)c2c1N	?	-5.1%	9.9%[38.3 µM]	12.6µM*	?	16.6%
CCOC(=O)C(=Cc1ccc(Br)cc1)C(=O)OCC	0.0%	.	-1.7%	28.2µM*	3.9	-6.7%
COc1cc(Nc2nc(SCc3ccc(Cl)cc3)nc3ccccc23)cc(OC)c1	-0.5%	35.5µM*	3.5%	.	.	.
Cc1ccc(NC(=O)C(C)OC(=O)c2ccc(NS(=O)(=O)c3ccc(F)c(F)c3)cc2)cc1 (configuration not stated)	-1.9%	-2.2%	1.9%	?	.	7.8%
O=C(NCc1cccnc1)[C@@H]1CC=C[C@@H]2CCN(C3CCCCC3)C(=O)[C@@H]21	.	0.6%	.	.	.	.
O=C(CSc1nc2c(c(=O)[nH]1)CCC2)Nc1ccccc1F	-0.4%	-0.7%	-0.8%	.	.	.
CCOC(=O)c1sc(NC(=O)CN2C(=O)c3cccc4cccc(c34)C2=O)nc1C	-0.3%	-22.4%	-3.5%[38.3 µM]	3.98µM*	-0.7	26.2%
COCC(C)n1c(SCc2nc3ccccc3c(=O)[nH]2)nc2ccccc2c1=O (configuration not stated)	-0.1%	20µM*	1.6%	-0.1%	-0.7	5.0%
C(=C\c1ccnc2ccccc12)/c1ccc2ccccc2n1	.	4.6%	.	.	.	.
CN(CCO)C(=O)c1cn(C2CCN(Cc3ccc(C(F)(F)F)cc3)CC2)nn1	.	.	-0.1%	.	.	.
CCN(c1ccc(F)cc1)S(=O)(=O)c1ccc2[nH]cc(C(=O)NCCCN3CCOCC3)c(=O)c2c1	-1.3%	-29.1%	0.6%	-0.5%	-2.7	-0.4%
CCc1ccc(NC(=O)C(C)OC(=O)c2ccc(NS(=O)(=O)c3ccc(C)c([N+](=O)[O-])c3)cc2)cc1 (configuration not stated)	-1.3%	-1.4%	44.7µM*	?	-2.7	-1.5%
CC(C)C(NC(=O)c1ccccn1)c1nnc2n1CCN(Cc1ccc3ccccc3c1)CC2 (configuration not stated)	.	.	-1.0%	.	.	.
Cc1ccc2cc(N)ccc2n1	3.8%	.	0.2%	2.3%	-7.3	-8.6%
Cc1cc(C)c(S(=O)(=O)Nc2cccc(-c3cn4ccccc4n3)c2)c(C)c1	-1.3%	28.2µM*	1.9%	.	.	.
COc1cc(C2Nc3ccccc3C(=O)N2c2ccccc2)ccc1O (configuration not stated)	-2.6%	?	-0.3%	4.8%	6.0	-1.4%
CC(=O)Nc1cc(-c2ccc(C(=O)N3CCOCC3)cc2)cn2c(-c3ccccc3)cnc12	.	25.1µM*	5.0%	.	.	.
Cn1cnnc1Sc1ccc(CN2CCOc3ccc(C4=Cc5ccccc5CC4)cc3C2)o1	.	.	-0.2%	.	.	.
Cc1cccc(C)c1Nc1c(-c2ccsc2)nc2ccccn12	-0.9%	28.2µM*	3.2%	.	.	.
Cc1cccc(NC(=O)c2c(NC(=O)C(F)(F)F)sc3c2CCCCC3)c1	-0.8%	1.1%	?	.	.	.
CC1CN(CC(=O)NCCC2COc3ccccc3O2)Cc2cc(Cl)ccc2O1 (configuration not stated)	.	.	0.4%	.	.	.
C=C(Cl)COc1ccc2c(CC)cc(=O)oc2c1	-0.9%	25.1µM*	-0.2%[38.3 µM]	0.3%	4.5	-2.7%
Cc1ccc(-c2nc(SCC(=O)Nc3cc(S(=O)(=O)N4CCCCC4)ccc3Cl)n[nH]2)cc1	-1.1%	0.2%	31.6µM*	-28.5%	8.7	-3.6%
COc1ccccc1-c1nc(C#N)c(N2CCN(Cc3ccccc3)CC2)o1	-2.6%	28.2µM*	2.2%	-15.5%	0.6	7.8%
SMILES	Epigenetic reg	ClpP mod	PINK1 expr mod	Menin-MLL TR inh	Menin MLL FP FL	CXXC DNA block
Oc1ccccc1/C=N/n1c(COc2ccccc2)n[nH]c1=S	.	35.5µM*	0.7%	?	-0.9	4.5%
COc1ccc(-c2cc(C(F)(F)F)nc(-n3cc(Br)cn3)n2)cc1	0.1%	?	0.9%	4.9%	-3.3	4.8%
C=C(Cl)COc1ccc2c(C)cc(=O)oc2c1	-1.0%	10µM*	-0.7%[38.3 µM]	-4.3%	-1.7	6.8%
COc1ccc(-c2cc(C(F)(F)F)nc(-n3cncn3)n2)cc1	4.0%	20µM*	-1.2%	-0.9%	3.8	21.1%
CCCN1C(=O)S/C(=C\c2ccc(N3CCOCC3)o2)C1=O	11.2µM*	.	9.0%	-0.3%	?	?
Cn1c2ccccc2n2c(=O)c(Cl)c(-c3ccccc3)c(C#N)c12	7.3%	28.2µM*	4.9%	1.8%	2.6	14.6%
CC(=O)NCCNC(=O)C1(C)Cc2c(-c3cccc(NC(C)=O)c3)ccnc2O1 (configuration not stated)	.	?	-1.2%	.	.	.
CC(C)c1c(C(=O)NCCN2CCOCC2)cnn1-c1nccc(-c2ccco2)n1	.	.	-0.8%	.	.	.
COc1ccc(-c2cc(C(=O)N3CC(C)CC(C)C3)c3ccccc3n2)cc1 (configuration not stated)	.	28.2µM*	3.3%	.	.	.
Cc1cccc(CNC(=O)c2cnn(-c3nccc(-c4cccs4)n3)c2C(C)C)n1	.	.	-0.6%	.	.	.
COc1ccc(C2c3c(n(C)c4ccccc34)C(=O)N2CC(=O)Nc2cccc(Cl)c2)cc1 (configuration not stated)	10.0%	15.8µM*	5.6%	.	.	.
CCOC(=O)COc1c(OC)cc(Cl)cc1C1Nc2ccccc2C(=O)N1c1cccc(C)c1 (configuration not stated)	0.0%	28.2µM*	?	.	2.9	-5.4%
COc1nn(-c2nc(-c3ccccc3)cc(C(F)(F)F)n2)cc1[N+](=O)[O-]	0.0%	22.4µM*	8.3%	15.3%	3.8	-3.8%
COc1ccc2oc(C(=O)NCC(c3ccco3)N(C)C)c(C)c2c1 (configuration not stated)	.	28.2µM*	-0.6%	.	.	.
CCOC(=O)CCc1c(C)c2ccc(OCC)c(C)c2oc1=O	-2.5%	31.6µM*	-3.0%[38.3 µM]	0.9%	1.8	6.1%
COc1cccc(-c2cc3c(-n4cccc4)ncnc3o2)c1	-0.9%	14.1µM*	-1.6%	12.1%	3.6	2.3%
CCCCNc1nc(N(C)c2ccccc2)nc(-n2ccnc2)n1	-2.2%	-0.7%	0.0%	7.5%	-2.4	?
C(=C\c1ccccn1)/c1ccccc1	.	-5.1%	.	.	.	.
Cc1cc(N2CCCN(C)CC2)nc2cc(Cl)ccc12	-1.7%	31.6µM*	-1.3%[38.3 µM]	-2.7%	3.6	6.2%
O=C(C[N+]12CCCc3cccc(c31)CCC2)c1ccc2ccccc2c1	.	-21.4%	.	.	.	.
N#Cc1nc(-c2ccc(OCc3ccc(Cl)cc3)cc2)oc1NCCCn1ccnc1	-1.7%	25.1µM*	0.6%	14.8%	-1.1	19.3%
CCCCCCC[n+]1ccc(/C=C/c2c(C)[nH]c3ccccc23)cc1	.	-0.9%	.	.	.	.
CCOc1ccccc1N(CC(=O)Nc1ccc(OC)c(Cl)c1)S(=O)(=O)c1ccccc1	-1.1%	-15.4%	0.9%	.	.	.
OC(CNc1ccnc2cc(Cl)ccc12)CNC1CCCCC1 (configuration not stated)	.	28.2µM*	-0.9%	.	.	.
COc1cc2c(OC)cccc2cc1C(=O)O	0.0%	15.8µM*	1.1%[38.3 µM]	-2.7%	-0.6	-4.7%
